Screening data (PubChem BioAssay)
Hits are enriched below; roughly 3.4% of the tested compounds scored in any of these assays.
GPR151 activ = activators of human GPR151, primary screen, cell-based, PathHunter beta-arrestin, luminescence; G-protein coupled receptor 151 (Homo sapiens), Q8TDV0; PathHunter beta-arrestin GPR151 cells; activation, % at 11.2 µM; hit rate 1% among 650,000; AID 1508602, 2020; in the data active = activation above about 4.9%
Target sequence (Q8TDV0 whole entry, looked up): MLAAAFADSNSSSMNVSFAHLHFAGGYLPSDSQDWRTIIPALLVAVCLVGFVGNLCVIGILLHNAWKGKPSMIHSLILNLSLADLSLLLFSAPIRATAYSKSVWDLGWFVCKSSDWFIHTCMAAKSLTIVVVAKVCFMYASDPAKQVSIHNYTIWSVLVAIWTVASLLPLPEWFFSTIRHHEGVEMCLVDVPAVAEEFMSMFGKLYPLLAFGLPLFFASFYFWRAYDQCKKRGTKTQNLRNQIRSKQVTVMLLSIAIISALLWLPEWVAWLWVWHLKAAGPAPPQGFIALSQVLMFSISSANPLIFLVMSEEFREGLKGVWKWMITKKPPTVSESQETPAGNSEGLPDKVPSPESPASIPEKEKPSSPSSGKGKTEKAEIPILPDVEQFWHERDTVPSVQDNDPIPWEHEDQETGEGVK
TEAD-YAP block = TEAD-YAP interaction inhibition, primary screen, TEAD-YAP interaction inhibitor project, luminescence, HEK-TIYL cells | inhibition, % at 9.12 µM | TEAD-Gal4/YAP UAS-luciferase luminescence | AID 1259422, 2018 | hit rate 1.4% among 640,000; in the data active = inhibition above about 32%
MITF primary = MITF inhibitors, primary screen, biochemical, AlphaScreen, human | AlphaScreen MITF homodimerization, bead proximity signal | inhibition, % at 2.6 µM | hit rate 0.91% among 650,000 | AID 1259374, 2018; in the data active = inhibition above about 50%
FBW7 activator = FBW7 E3 ligase activators, primary screen, biochemical, AlphaScreen, human. F-box/WD repeat-containing protein 7 (Homo sapiens), Q969H0. AlphaScreen FBW7–phospho-cyclin E peptide binding, activator screen. normalized activity (activation), % at 26.1 µM. hit rate 0.13% among 650,000. AID 1259310, 2017; in the data active = normalized activity above about 1.9%;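 note: purified mutant Fbw7 with reduced substrate affinity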
GPR151 confirm = GPR151 activators, triplicate retest, confirmation, cell-based, PathHunter beta-arrestin, luminescence | shares compounds with GPR151 activ | GPR151 PathHunter beta-arrestin cells, 90 min; % of EA-reagent control over plate median | activation, % at 11.2 µM | 6,700 tested, under 10 active;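 active = mean percent activation across replicates above the confirmation screen cutoff of 4.91%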
GPR119 counter = GPR119 activators in beta-arrestin cells, counter-screen for GPR151 activator project, cell-based, PathHunter beta-arrestin, luminescence, triplicate | 90 min; 0 = compound-well median, 100 = enzyme-acceptor control | hit rate 0.3% among 6,700 | activation, % at 11.2 µM | shares compounds with GPR151 activ;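 active = mean percent activation in the counterscreen above 29.09%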;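 note: counterscreen on off-target GPR119 to flag nonselective hits from the GPR151 activator screen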
Large screens that a line does not name were inactive (follow-up assays come after a bar, where shown); ! = a repeat was not active.

Cn1c(=O)c2c(nc(-n3ccnc3)n2Cc2ccc([N+](=O)[O-])cc2)n(C)c1=O	GPR151 activ 5.0 | GPR151 confirm inactive | GPR119 counter inactive
O=C1CCCC2=C1C(c1ccc(O)c(Cl)c1)C1=C(CCCC1=O)O2	GPR151 activ 7.4, TEAD-YAP block 34 | GPR151 confirm inactive | GPR119 counter inactive
CCOC(=O)c1ccc(NC(=O)CSc2ncnc3sc4c(c23)CCC4)cc1	none
CCC(C)c1ccc(NC(=S)NN2CCOCC2)cc1 (stereo unspecified)	GPR151 activ 23 | GPR151 confirm inactive | GPR119 counter inactive
CCOc1ccc(C(=O)N2CCc3cc(OC)c(OC)cc3C2COc2ccc(C(=O)OC)cc2)cc1OCC (stereo unspecified)	GPR151 activ 20.2 | GPR151 confirm inactive | GPR119 counter inactive
Cc1cnc(N2CCOCC2)nc1Nc1ccc(Oc2ccccc2)cc1	GPR151 activ 6.6 | GPR151 confirm inactive | GPR119 counter inactive
COc1cccc(CNC(=O)CCS(=O)(=O)c2ccc3c(c2)SCC(=O)N3)c1	GPR151 activ 10.7 | GPR151 confirm inactive | GPR119 counter inactive
COc1ccc(-c2nc3n(c2NC(C)(C)C)CCN(Cc2cnn(C)c2C)C3)cc1OC	none
COc1ccc(O[C@H]2C=C[C@@H](c3ccccc3)O[C@@H]2CO/N=C2/[C@H]3CCn4c(=O)n(-c5ccccc5)c(=O)n4[C@H]3[C@H](O)[C@@H]3O[C@H]23)cc1	GPR151 activ 6.7 (no result: TEAD-YAP block) | GPR151 confirm inactive | GPR119 counter inactive
COc1ccc(C2C3(C#N)C(N)=NC4(OCCO4)C23C#N)c(OC)c1OC (stereo unspecified)	none
O=C(CSc1nnc(-c2cccnc2)o1)c1ccccc1	GPR151 activ 5.9 | GPR151 confirm inactive | GPR119 counter inactive
O=C1CN(S(=O)(=O)c2cccc(Cl)c2Cl)c2ccccc2N1	GPR151 activ 6.8 | GPR151 confirm inactive | GPR119 counter inactive
COCCCN1C(=O)c2ccc(C(=O)Oc3ccc(C(C)(C)C)cc3)cc2C1=O	GPR151 activ 5.2 | GPR151 confirm inactive | GPR119 counter inactive
CCN(C(=O)CSc1nnc(-c2ccco2)o1)C1CCS(=O)(=O)C1 (stereo unspecified)	GPR151 activ 11.9 | GPR151 confirm inactive | GPR119 counter inactive
O=c1[nH]c2sc3c(c2c(=O)n1-c1ccccc1)CCCC3	none
Cc1cc(C(=O)COC(=O)CSc2ncnc3sccc23)c(C)n1CC(F)(F)F	none
COc1cc(Nc2nc(-c3ccc(N4CCOCC4)nc3)nc3c2ncn3Cc2ccc(C(F)(F)F)cc2)cc(OC)c1OC	GPR151 activ 6.6 | GPR151 confirm inactive | GPR119 counter inactive
CCc1ccc(NC(=O)C(CC)Sc2nc3cc(OC)c(OC)cc3c(=O)n2CCc2ccc(Cl)cc2)cc1 (stereo unspecified)	GPR151 activ 6.5 | GPR151 confirm inactive | GPR119 counter inactive
Brc1cccc(CN2CCOCC2)c1	none
Cc1ccc(-n2ncnc2-c2cccc(Br)c2)cc1Cl	none
C=CCc1ccccc1OCC(O)CN1CCCCC1 (stereo unspecified)	none
CCOc1cc(CC(=O)N[C@@H](CC(C)C)c2ccccc2N2CCCCC2)ccc1C(=O)O	GPR151 activ 7.1! | GPR151 confirm inactive | GPR119 counter inactive
COc1ccc(S(=O)(=O)/N=C2/NC(=O)/C(=C\c3ccco3)S2)cc1	GPR151 activ 7.4 | GPR151 confirm inactive | GPR119 counter inactive
CCc1ccc(NC(=O)CSc2nc3ccccc3c(=O)n2CCc2ccccc2)cc1	GPR151 activ 5.8 | GPR151 confirm inactive | GPR119 counter inactive
COc1cccc(NC(=O)CCc2c(C)nc3cc(-c4ccccc4OC)nn3c2C)c1	GPR151 activ 8.2 | GPR151 confirm inactive | GPR119 counter inactive
O=C(Nc1ccc(-c2nc3cc(Cl)ccc3o2)cc1)c1cc(I)ccc1Cl	none
O=C1c2cccc3c([N+](=O)[O-])ccc(c23)C(=O)N1CCc1ccccc1	GPR151 activ 6.9 | GPR151 confirm inactive | GPR119 counter inactive
Nc1ncnc(Nc2ccc(S(=O)(=O)Nc3ncccn3)cc2)c1[N+](=O)[O-]	GPR151 activ 4.9 | GPR151 confirm inactive | GPR119 counter inactive
COc1cccc(N(C(=O)c2csnn2)C(C(=O)NC2CCCC2)c2ccccc2)c1 (stereo unspecified)	none
COCCNc1cc(-c2ccccn2)nc(-c2ccccc2)n1	none
CN(C)c1cccc(Nc2ccnc3c(-c4ccc(O)cc4)cnn23)c1	none
CC(C)NC(=O)CSc1nnc(-c2cccnc2)n1CCc1ccccc1	GPR151 activ 9.5 | GPR151 confirm inactive | GPR119 counter inactive
Cc1cccc(CN2CCC(N3CCC[C@H]3CO)CCC2=O)c1 (stereo partly specified)	GPR151 activ 11 | GPR151 confirm inactive | GPR119 counter inactive
CC1=C(C(=O)OCCCc2ccccc2)C(c2ccccc2C(F)(F)F)CC(=O)N1 (stereo unspecified)	none
COc1ccc(C(=O)CCC(=O)O)c(C)c1	none
CCc1nnc(NS(=O)(=O)c2ccc(NC(=O)CN3C(=O)c4ccccc4C3=O)cc2)s1	GPR151 activ 7.4 | GPR151 confirm inactive | GPR119 counter inactive
CCN(CCCNC(=O)CCNC(=O)Cn1cnc2sc3c(c2c1=O)CCCC3)Cc1ccccc1	none
C=CCNC(=O)N1CCc2nc(-c3ccc(OC)cc3C)c3c(c2C1)CO[C@@H](c1ccccc1)C3	none (no result: TEAD-YAP block)
O=C(c1ccccc1)N1CCN(c2nc3ccccc3s2)CC1	none
Cc1ccnc(SCc2nc3ccccn3c2Br)n1	GPR151 activ 15 | GPR151 confirm inactive | GPR119 counter inactive
COc1ccc(C(=O)NNC(=O)/C=C/c2ccccc2)cc1OC	none
O=C(COC(=O)CCN1C(=O)c2cccc([N+](=O)[O-])c2C1=O)NCC(F)(F)F	GPR151 activ 6.0 | GPR151 confirm inactive | GPR119 counter inactive
COc1ccc(/C=N/NC(=O)c2cc(C(C)(C)C)[nH]n2)cc1O	none
COc1cccc(/C=N/NC(=O)C(=O)NCC(C)C)c1O	GPR151 activ 30 | GPR151 confirm inactive | GPR119 counter inactive
COc1ccc(F)cc1S(=O)(=O)N1CCN(CC(=O)c2ccco2)CC1	none
Cc1c(NC(=O)c2ccccc2)cccc1-c1nc2ccccc2o1	none
Cc1ccc(CN2CCN(Cc3ccc4c(c3)OCCO4)CC2CCO)o1 (stereo unspecified)	GPR151 activ 5.9 | GPR151 confirm inactive | GPR119 counter inactive
O=C(CCn1cccc1)N1CCc2ccccc21	none
